In all, about 8,300 sequences were measured (“log2 fold change of degron read counts, EGFP-low vs EGFP+ sorted cells (limma voom), compound-induced degradation”: median about -1.1, highest 2% from about 3.2 on). This excerpt belongs to a sample that is enriched for the highest values.
T1: CRBN, Q96SW2
T1 chain: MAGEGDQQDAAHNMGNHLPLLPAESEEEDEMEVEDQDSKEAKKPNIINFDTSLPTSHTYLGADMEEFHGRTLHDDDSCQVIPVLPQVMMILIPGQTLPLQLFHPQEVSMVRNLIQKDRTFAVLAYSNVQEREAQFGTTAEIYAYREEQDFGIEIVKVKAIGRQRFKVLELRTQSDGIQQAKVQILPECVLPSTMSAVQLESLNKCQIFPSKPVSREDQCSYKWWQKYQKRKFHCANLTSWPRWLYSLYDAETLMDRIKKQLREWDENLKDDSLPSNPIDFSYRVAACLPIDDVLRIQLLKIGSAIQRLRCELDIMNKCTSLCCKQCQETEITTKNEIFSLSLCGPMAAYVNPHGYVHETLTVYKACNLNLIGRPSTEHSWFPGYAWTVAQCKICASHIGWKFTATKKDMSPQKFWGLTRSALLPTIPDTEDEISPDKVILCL


Molecular target: T1, CRBN, Q96SW2
Test: log2 fold change of degron read counts, EGFP-low vs EGFP+ sorted cells (limma voom), compound-induced degradation; higher = more compound-induced degradation of the degron-EGFP fusion; degrons are variants of IKZF1/3 zinc finger 2; compound dose not given here
Details: Jurkat, 18 h
[1] = compound: compound 19 (5-tert-butyl-thalidomide)
[2] = compound: compound 22 (5-morpholino-thalidomide)
[3] = compound: compound 33 (diphenyl IMiD analogue)
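Also: pooled lentiviral library of zinc finger degron-EGFP fusions in mCherry-positive Jurkat cells, FACS-sorted after compound exposure, with degron abundance counted by next-generation sequencing.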

Sequence | log2 fold change of degron read counts [1] | log2 fold change of degron read counts [2] | log2 fold change of degron read counts [3] | log2 fold change of degron read counts (compound: thalidomide)
FLCEVCGAEFTQKGNLLRHIKL [46F_47L_49E_50V_52G_53A_54E_55F_67L_, Q9UKT9] | 0.493 | -1.2 | 0.235 | 1.01
FYCPICGRSFTQKGNLLRHIKL [46F_47Y_49P_50I_52G_53R_54S_55F_67L_, Q9UKT9] | -1.81 | -2.36 | -1.67 | -2.4
FHCNQCGHYFTQKGNLLRHIKL [46F_47H_49N_50Q_52G_53H_54Y_55F_67L_, Q9UKT9] | -2.17 | -2.71 | -2.16 | -1.62
FYCPICGRMFTQKGNLLRHIKL [46F_47Y_49P_50I_52G_53R_54M_55F_67L_, Q9UKT9] | -0.787 | -1.23 | -0.675 | -1.57
FGCEVCGALFTQKGNLLRHIKL [46F_47G_49E_50V_52G_53A_54L_55F_67L_, Q9UKT9] | 2.18 | 0.893 | 1.4 | -0.493
FACEVCGARFTQKGNLLRHIKL [46F_47A_49E_50V_52G_53A_54R_55F_67L_, Q9UKT9] | 3.91 | 3.03 | -0.415 | 1.17
FACEVCGADFTQKGNLLRHIKL [46F_47A_49E_50V_52G_53A_54D_55F_67L_, Q9UKT9] | 1.11 | -1.42 | -1.53 | -1.97
FNCEVCGARFTQKGNLLRHIKL [46F_47N_49E_50V_52G_53A_54R_55F_67L_, Q9UKT9] | 2.12 | 0.955 | -0.805 | 0.249
FVCEVCGARFTQKGNLLRHIKL [46F_47V_49E_50V_52G_53A_54R_55F_67L_, Q9UKT9] | 1.35 | 2.78 | 0.984 | 3.25
FGCEVCGADFTQKGNLLRHIKL [46F_47G_49E_50V_52G_53A_54D_55F_67L_, Q9UKT9] | -1.71 | -2.17 | -0.906 | -1.3
FLCEVCGARFTQKGNLLRHIKL [46F_47L_49E_50V_52G_53A_54R_55F_67L_, Q9UKT9] | -0.109 | -1.35 | -0.123 | 2.09
FACEVCGALFTQKGNLLRHIKL [46F_47A_49E_50V_52G_53A_54L_55F_67L_, Q9UKT9] | 1.98 | -0.613 | -0.457 | -1.05
FQCEVCGARFTQKGNLLRHIKL [46F_47Q_49E_50V_52G_53A_54R_55F_67L_, Q9UKT9] | -0.109 | 1.95 | 1.42 | 3.71
FMCEVCGARFTQKGNLLRHIKL [46F_47M_49E_50V_52G_53A_54R_55F_67L_, Q9UKT9] | 0.167 | -0.178 | 1.48 | 1.48
FGCEVCGARFTQKGNLLRHIKL [46F_47G_49E_50V_52G_53A_54R_55F_67L_, Q9UKT9] | 3.86 | 2.74 | -0.6 | 1.27
FKCEVCGARFTQKGNLLRHIKL [46F_47K_49E_50V_52G_53A_54R_55F_67L_, Q9UKT9] | -1.76 | -3.02 | -3.44 | -1.87
FACDQCGAYFTQKGNLLRHIKL [46F_47A_49D_50Q_52G_53A_54Y_55F_67L_, Q9UKT9] | -1.75 | -2.34 | -1.85 | -2.43
FLCSVCGHQFTQKGNLLRHIKL [46F_47L_49S_50V_52G_53H_54Q_55F_67L_, Q9UKT9] | -2.83 | -2.7 | -2.54 | -2.76

Source: the supplement of paper PMC12645437, “Orthogonal IMiD-Degron Pairs Induce Selective Protein Degradation in Cells” (ACS Chemical Biology, 2025)
